Assay results taken from PubChem BioAssay (EPA / NIEHS).
Inconclusive results are not listed. The source made the active and inactive calls. How the source made its calls, unless noted: active means hit-call score of the fitted dose curve at least 0.9, where 1 is the maximum; inactive means score below 0.9.

Key:
[1] = target: Retinoic acid receptor RXR-alpha (Homo sapiens) (UniProt P19793); assay: ATG_RXRa_TRANS: Attagene TRANS-FACTORIAL HepG2 Assay for human Retinoid X Receptor alpha (RXRa) (AID 2283012; active means hit-call score of the fitted dose curve at least 0.9, where 1 is the maximum)
Chain of Retinoic acid receptor RXR-alpha (Homo sapiens) (P19793 whole entry, looked up, the tested form may be a part): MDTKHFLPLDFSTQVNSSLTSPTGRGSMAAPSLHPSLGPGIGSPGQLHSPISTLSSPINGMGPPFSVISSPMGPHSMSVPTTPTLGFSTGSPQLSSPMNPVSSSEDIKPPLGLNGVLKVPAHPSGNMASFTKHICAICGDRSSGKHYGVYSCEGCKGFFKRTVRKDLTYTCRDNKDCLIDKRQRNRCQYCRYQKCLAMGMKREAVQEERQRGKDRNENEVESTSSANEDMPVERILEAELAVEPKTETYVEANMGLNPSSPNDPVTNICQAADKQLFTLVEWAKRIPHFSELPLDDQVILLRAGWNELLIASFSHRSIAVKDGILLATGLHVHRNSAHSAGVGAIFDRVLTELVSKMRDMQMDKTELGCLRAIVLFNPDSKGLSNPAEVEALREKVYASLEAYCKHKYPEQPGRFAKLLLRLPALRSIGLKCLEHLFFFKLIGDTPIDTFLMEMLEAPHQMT
Method in brief: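 Read-out: fluorescent reporter-transcript fragments quantified by capillary electrophoresis after RT-PCR. Transiently transfected HepG2 cells carrying GAL4-UAS reporters and NR-GAL4 chimeras were exposed to chemical for 24 h; activity scored as increase over DMSO.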

[2] = target: human Retinoid X Receptor beta (RXRb), RXRB (gene 6257) (UniProt P28702); assay: ATG_RXRb_TRANS: Attagene TRANS-FACTORIAL HepG2 Assay for human Retinoid X Receptor beta (RXRb) (AID 2283013; active means hit-call score of the fitted dose curve at least 0.9, where 1 is the maximum)
Chain of human Retinoid X Receptor beta (RXRb), RXRB (gene 6257) (P28702 whole entry, looked up, the tested form may be a part): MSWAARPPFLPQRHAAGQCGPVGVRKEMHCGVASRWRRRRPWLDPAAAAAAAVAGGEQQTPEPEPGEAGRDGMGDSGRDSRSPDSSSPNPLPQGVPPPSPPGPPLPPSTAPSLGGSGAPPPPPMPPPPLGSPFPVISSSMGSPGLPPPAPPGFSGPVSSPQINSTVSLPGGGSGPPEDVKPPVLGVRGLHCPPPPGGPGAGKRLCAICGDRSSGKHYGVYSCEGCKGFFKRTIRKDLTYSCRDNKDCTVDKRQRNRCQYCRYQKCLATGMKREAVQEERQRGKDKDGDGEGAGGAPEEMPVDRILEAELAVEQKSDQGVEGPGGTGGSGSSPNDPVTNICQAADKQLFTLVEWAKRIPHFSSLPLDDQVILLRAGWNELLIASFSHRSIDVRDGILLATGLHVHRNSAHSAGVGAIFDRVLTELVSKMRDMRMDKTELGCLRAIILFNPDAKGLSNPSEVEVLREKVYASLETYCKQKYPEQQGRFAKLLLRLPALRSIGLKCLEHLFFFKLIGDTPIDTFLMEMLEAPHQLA
Method in brief: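 Read-out: reporter mRNA induction via RT-PCR plus capillary electrophoresis fluorescence, analysed as signal increase relative to DMSO. Cells were human HepG2, transiently transfected with GAL4-UAS reporter constructs and chimeric receptor-Gal4 fusions, dosed for 24 h.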

[3] = target: human Thyroid Receptor alpha (THRa1), THRA (gene 7067) (UniProt P10827); assay: ATG_THRa1_TRANS: Attagene TRANS-FACTORIAL HepG2 Assay for human Thyroid Receptor alpha (THRa1) (AID 2283014; active means hit-call score of the fitted dose curve at least 0.9, where 1 is the maximum)
Chain of human Thyroid Receptor alpha (THRa1), THRA (gene 7067) (P10827 whole entry, looked up, the tested form may be a part): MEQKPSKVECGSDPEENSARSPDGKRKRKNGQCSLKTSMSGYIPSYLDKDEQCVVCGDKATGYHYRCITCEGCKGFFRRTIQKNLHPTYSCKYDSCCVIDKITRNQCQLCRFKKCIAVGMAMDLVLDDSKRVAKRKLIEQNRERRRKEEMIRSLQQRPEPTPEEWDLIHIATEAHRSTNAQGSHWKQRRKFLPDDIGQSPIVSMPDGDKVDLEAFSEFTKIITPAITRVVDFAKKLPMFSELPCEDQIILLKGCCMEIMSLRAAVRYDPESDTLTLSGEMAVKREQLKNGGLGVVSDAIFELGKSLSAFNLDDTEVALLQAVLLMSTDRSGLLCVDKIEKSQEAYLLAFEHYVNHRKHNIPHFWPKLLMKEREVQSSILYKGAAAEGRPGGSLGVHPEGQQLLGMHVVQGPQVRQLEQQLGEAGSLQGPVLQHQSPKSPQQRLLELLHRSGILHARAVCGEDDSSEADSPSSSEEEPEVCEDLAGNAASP
Method in brief: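 Transient HepG2 transfection, NR-Gal4 chimera driving GAL4-UAS reporters; 24 h compound exposure; total RNA, oligo(dT) RT, PCR, fluorescent primer extension, capillary electrophoresis. Upward direction vs DMSO control.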

[4] = read-out: E-selectin (Homo sapiens) (UniProt P16581); assay: BSK_3C_Eselectin: BioMAP Diversity Plus: 3C Assay for Eselectin Biomarker Activity (AID 2283015); details: primary human endothelial cells (HUVEC); actives raise or lower the signal
Method in brief: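 HUVEC, 3C stimulation; compound exposure 24 h; E-selectin by ELISA; gain- or loss-of-signal fitted bidirectionally vs DMSO baseline.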

[5] = read-out: Interleukin-1 alpha (IL1a), IL1A (gene 3552); assay: BSK_BE3C_IL1a: BioMAP Diversity Plus: BE3C Assay for Interleukin-1 alpha (IL1a) Biomarker Activity (AID 2283016); details: primary human bronchial epithelial cells; actives raise or lower the signal
Method in brief: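 ELISA read-out of IL-1a from human lung bronchial epithelial primary cells, 24 h post-dose. Gain or loss of signal fitted relative to DMSO negative control.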

[6] = read-out: Monocyte Chemoattractant Protein-1 (MCP1), CCL2 (gene 6347); assay: BSK_3C_MCP1: BioMAP Diversity Plus: 3C Assay for Monocyte Chemoattractant Protein-1 (MCP1) Biomarker Activity (AID 2283017); details: primary human endothelial cells (HUVEC); actives raise or lower the signal
Method in brief: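 HUVEC, 3C system; 24 h chemical exposure; MCP-1 by ELISA; bidirectional curve fit vs DMSO baseline.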

[7] = read-out: Monocyte Chemoattractant Protein-1 (MCP1), CCL2 (gene 6347); assay: BSK_4H_MCP1: BioMAP Diversity Plus: 4H Assay for Monocyte Chemoattractant Protein-1 (MCP1) Biomarker Activity (AID 2283018); details: primary human endothelial cells (HUVEC); actives raise or lower the signal
Method in brief: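 HUVEC primary cells, 24 h post-dose, MCP-1 by ELISA. Gain or loss of signal fitted bidirectionally vs DMSO baseline. Cytotoxicity: SRB stain (0.1% after 10% TCA fixation), read 560 nm, parallel cultures.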

[8] = read-out: Human Leukocyte Antigen - DR isotype (HLADR), HLA-DRA (gene 3122); assay: BSK_3C_HLADR: BioMAP Diversity Plus: 3C Assay for Human Leukocyte Antigen - DR isotype (HLADR) Biomarker Activity (AID 2283019); details: primary human endothelial cells (HUVEC); actives raise or lower the signal
Method in brief: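 HUVEC, 3C stimulation, 24 h post-dose; HLA-DR by ELISA; bidirectional curve fit vs DMSO baseline; gain or loss of signal scored.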

[9] = read-out: Interleukin-8 (IL8), CXCL8 (gene 3576); assay: BSK_3C_IL8: BioMAP Diversity Plus: 3C Assay for Interleukin-8 (IL8) Biomarker Activity (AID 2283020); details: primary human endothelial cells (HUVEC); actives raise or lower the signal
Method in brief: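 HUVEC, 3C stimulation; 24 h compound exposure; IL-8 read by ELISA; gain or loss of signal fitted relative to DMSO control.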

[10] = read-out: Monokine induced gamma interferon (MIG), CXCL9 (gene 4283); assay: BSK_3C_MIG: BioMAP Diversity Plus: 3C Assay for Monokine induced gamma interferon (MIG) Biomarker Activity (AID 2283021); details: primary human endothelial cells (HUVEC); actives raise or lower the signal
Method in brief: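 HUVEC, 3C system; 24 h chemical exposure; MIG by ELISA; bidirectional fit vs DMSO baseline.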

[11] = BSK_3C_SRB: Viability Assessment in the BioMAP Diversity Plus: 3C Assay (AID 2283023); details: primary human endothelial cells (HUVEC);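 further: fitted both ways against DMSO so a hit may be signal rise or drop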
Method in brief: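 HUVEC, 24 h post-dose; 10% TCA fix, 0.1% SRB stain, A560 nm. Bidirectional curve fit vs DMSO negative control.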

[12] = read-out: Matrix Metallopeptidase 1 (MMP1), MMP1 (gene 4312); assay: BSK_BE3C_MMP1: BioMAP Diversity Plus: BE3C Assay for Matrix Metallopeptidase 1 (MMP1) Biomarker Activity (AID 2283024); details: primary human bronchial epithelial cells; actives raise or lower the signal
Method in brief: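 ELISA read-out of MMP1 in human lung bronchial epithelial primary cultures, 24 h post-dose; bidirectional curve fit vs DMSO baseline, gain or loss of signal scored.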

[13] = BSK_3C_Vis: BioMAP Diversity Plus: 3C Assay for Morphology Visualization (AID 2283025); details: primary human endothelial cells (HUVEC);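 further: fitted both ways so gain or loss versus DMSO counts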;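 on AC50: light microscopy image of cell morphology used as background control; cells imaged 24 h after dosing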
Method in brief: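 HUVEC, 3C system; light microscopy of morphology at 24 h post-dose. Bidirectional fit vs DMSO baseline. Secondary readout, background-control function.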

[14] = read-out: Pselectin, SELP (gene 6403); assay: BSK_4H_Pselectin: BioMAP Diversity Plus: 4H Assay for Pselectin Biomarker Activity (AID 2283026); details: primary human endothelial cells (HUVEC); actives raise or lower the signal
Method in brief: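 HUVEC, 24 h chemical exposure; P-selectin read by ELISA. Bidirectional curve fit vs DMSO baseline; gain or loss of signal scored.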

[15] = BSK_4H_SRB: Viability Assessment in the BioMAP Diversity Plus: 4H Assay (AID 2283027); details: primary human endothelial cells (HUVEC);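 further: cells exposed to compound for 24 h before staining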;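 on AC50: curves fitted both ways versus DMSO so AC50 may be loss or gain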
Method in brief: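 Cytotoxicity read-out in primary human endothelial cells: after 24 h compound exposure, cells were TCA-fixed (10%), stained with 0.1% SRB and absorbance taken at 560 nm. Values fitted in both directions relative to DMSO.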

[16] = BSK_BE3C_SRB: Viability Assessment in the BioMAP Diversity Plus: BE3C Assay (AID 2283028); details: primary human bronchial epithelial cells;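 on AC50: fitted both ways so AC50 may mark signal gain or loss versus DMSO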
Method in brief: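 Primary human bronchial epithelium; chemical dosing, 24 h; 10% TCA fix, 0.1% SRB stain, A560; bidirectional fit vs DMSO baseline.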

[17] = read-out: Thrombomodulin, THBD (gene 7056); assay: BSK_3C_Thrombomodulin: BioMAP Diversity Plus: 3C Assay for Thrombomodulin Biomarker Activity (AID 2283029); details: primary human endothelial cells (HUVEC); actives raise or lower the signal
Method in brief: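 HUVEC, 3C conditions; compound 24 h; thrombomodulin by ELISA; bidirectional curve fit vs DMSO baseline; parallel SRB total-protein staining for cytotoxicity.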

[18] = read-out: Urokinase-type plasminogen activator receptor (uPAR), PLAUR (gene 5329); assay: BSK_4H_uPAR: BioMAP Diversity Plus: 4H Assay for Urokinase-type plasminogen activator receptor (uPAR) Biomarker Activity (AID 2283030); details: primary human endothelial cells (HUVEC); actives raise or lower the signal
Method in brief: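 HUVEC, 24 h post-dose; uPAR by ELISA; bidirectional fit vs DMSO baseline.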

[19] = read-out: Vascular endothelial growth factor receptor 2 (Homo sapiens) (UniProt P35968); assay: BSK_4H_VEGFRII: BioMAP Diversity Plus: 4H Assay for Vascular endothelial growth factor receptor 2 (VEGFR2) Biomarker Activity (AID 2283031); details: primary human endothelial cells (HUVEC); actives raise or lower the signal
Method in brief: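 HUVEC (human primary), 4H system; 24 h post-dose; VEGFRII by ELISA; bidirectional curve fit vs DMSO baseline; gain or loss of signal scored.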

[20] = target: human Vitamin D Receptor (VDR), VDR (gene 7421) (UniProt P11473); assay: ATG_VDR_TRANS: Attagene TRANS-FACTORIAL HepG2 Assay for human Vitamin D Receptor (VDR) (AID 2283022; active means hit-call score of the fitted dose curve at least 0.9, where 1 is the maximum)
Chain of human Vitamin D Receptor (VDR), VDR (gene 7421) (P11473 whole entry, looked up, the tested form may be a part): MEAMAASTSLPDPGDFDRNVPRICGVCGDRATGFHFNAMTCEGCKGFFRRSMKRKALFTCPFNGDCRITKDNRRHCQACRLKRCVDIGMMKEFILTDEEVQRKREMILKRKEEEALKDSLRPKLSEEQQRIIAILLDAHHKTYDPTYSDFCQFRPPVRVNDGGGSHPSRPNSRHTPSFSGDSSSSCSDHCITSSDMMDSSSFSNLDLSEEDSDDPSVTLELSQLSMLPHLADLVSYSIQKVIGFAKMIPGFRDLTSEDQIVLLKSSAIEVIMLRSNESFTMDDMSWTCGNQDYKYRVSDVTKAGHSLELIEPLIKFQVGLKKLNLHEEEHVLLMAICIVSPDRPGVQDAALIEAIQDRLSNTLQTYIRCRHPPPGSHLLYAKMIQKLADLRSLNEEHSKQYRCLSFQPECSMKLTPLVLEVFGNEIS
Method in brief: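 RT-PCR/capillary electrophoresis read-out of reporter mRNA induction in transiently transfected HepG2; 24 h dosing; chimeric NR-Gal4 (TRANS format); gain-of-signal fit against DMSO baseline.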

Measured: AC50

Chain of E-selectin (Homo sapiens) (P16581 whole entry, looked up): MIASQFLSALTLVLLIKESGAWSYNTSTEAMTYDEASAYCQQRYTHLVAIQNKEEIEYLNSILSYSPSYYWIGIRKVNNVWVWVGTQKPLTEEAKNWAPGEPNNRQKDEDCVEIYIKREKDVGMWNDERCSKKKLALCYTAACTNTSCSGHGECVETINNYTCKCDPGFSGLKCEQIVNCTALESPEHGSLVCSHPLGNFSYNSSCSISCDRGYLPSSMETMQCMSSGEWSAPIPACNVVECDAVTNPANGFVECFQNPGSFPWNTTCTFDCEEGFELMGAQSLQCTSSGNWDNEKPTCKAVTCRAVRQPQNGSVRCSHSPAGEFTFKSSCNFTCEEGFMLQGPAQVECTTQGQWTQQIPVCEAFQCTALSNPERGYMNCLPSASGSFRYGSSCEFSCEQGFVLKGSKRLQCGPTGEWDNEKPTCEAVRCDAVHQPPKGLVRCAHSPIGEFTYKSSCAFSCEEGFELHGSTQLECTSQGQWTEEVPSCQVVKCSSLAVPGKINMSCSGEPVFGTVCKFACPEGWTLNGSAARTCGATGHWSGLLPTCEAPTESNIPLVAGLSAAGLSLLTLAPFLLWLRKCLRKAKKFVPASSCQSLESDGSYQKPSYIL

CS(=O)(=O)c1ccc(C2=C(c3ccccc3)C(=O)OC2)cc1
inactive: [1] | [2] | [3] | [4] | [5] | [6] | [7] | [8] | [9] | [10] | [11] | [12] | [13] | [14] | [15] | [16] | [17] | [18] | [19]

c1ccc(CCc2ccccc2)cc1
active: [4] 28.7 µM | [5] 27 µM | [6] 28.5 µM | [7] 32.1 µM | [8] 15.3 µM | [9] 25.8 µM | [11] 30.5 µM | [12] 20 µM | [13] 8.8 µM | [14] 35.7 µM | [15] 31 µM | [16] 33.2 µM | [17] 20 µM | [18] 32.2 µM
inactive: [1] | [2] | [3] | [19]

COC(C)(C)CC(C)=O
inactive: [1] | [2] | [3]

CC(C)C(OC(=O)c1ccccc1)C(C)(C)COC(=O)c1ccccc1 (configuration not stated)
active: [2] 25.4 µM
inactive: [1] | [3] | [20]

CC=Cc1ccc(OC)c(OC)c1
inactive: [1] | [2] | [3]

CC(C)CCCCCCCCCCCCCCC(=O)O
inactive: [1] | [3]
active: [2] 11.4 µM

O=C(Nc1ccc2c(c1)Cc1ccccc1-2)C(F)(F)F
inactive: [1] | [2] | [3] | [20]

CN(C)CCOc1ccc(/C(=C(/CCCl)c2ccccc2)c2ccccc2)cc1
inactive: [1] | [2] | [3]

CCCCOC(=O)CCCCCCCC(=O)OCCCC
inactive: [1] | [2] | [3] | [4] | [5] | [6] | [7] | [8] | [9] | [10] | [20] | [11] | [12] | [13] | [14] | [15] | [16] | [17] | [18] | [19]

C1=CC2C3C=CC(C3)C2C1 (configuration not stated)
inactive: [1] | [2] | [3] | [4] | [5] | [6] | [7] | [8] | [9] | [10] | [20] | [11] | [12] | [13] | [14] | [15] | [16] | [17] | [18] | [19]
